Among the data in the supplement of paper PMC10849652 are log2 fold change values, retold here.

Of roughly 7,900 targets only a part is listed; those with a hit were picked by preference. About 0.6% of all pairs of compound and target were hits. Values without a mark were called inactive.

Chain of UniProt Q9Y5W9 (Q9Y5W9 whole entry, looked up): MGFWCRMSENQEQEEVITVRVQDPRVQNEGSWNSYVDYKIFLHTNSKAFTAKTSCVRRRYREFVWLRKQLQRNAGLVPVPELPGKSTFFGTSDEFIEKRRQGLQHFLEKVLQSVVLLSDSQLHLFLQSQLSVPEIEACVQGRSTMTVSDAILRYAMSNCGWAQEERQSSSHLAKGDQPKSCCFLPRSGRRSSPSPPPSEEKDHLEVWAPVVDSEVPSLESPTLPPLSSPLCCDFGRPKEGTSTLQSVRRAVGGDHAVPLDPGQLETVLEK
Chain of UniProt Q92536 (Q92536 whole entry, looked up): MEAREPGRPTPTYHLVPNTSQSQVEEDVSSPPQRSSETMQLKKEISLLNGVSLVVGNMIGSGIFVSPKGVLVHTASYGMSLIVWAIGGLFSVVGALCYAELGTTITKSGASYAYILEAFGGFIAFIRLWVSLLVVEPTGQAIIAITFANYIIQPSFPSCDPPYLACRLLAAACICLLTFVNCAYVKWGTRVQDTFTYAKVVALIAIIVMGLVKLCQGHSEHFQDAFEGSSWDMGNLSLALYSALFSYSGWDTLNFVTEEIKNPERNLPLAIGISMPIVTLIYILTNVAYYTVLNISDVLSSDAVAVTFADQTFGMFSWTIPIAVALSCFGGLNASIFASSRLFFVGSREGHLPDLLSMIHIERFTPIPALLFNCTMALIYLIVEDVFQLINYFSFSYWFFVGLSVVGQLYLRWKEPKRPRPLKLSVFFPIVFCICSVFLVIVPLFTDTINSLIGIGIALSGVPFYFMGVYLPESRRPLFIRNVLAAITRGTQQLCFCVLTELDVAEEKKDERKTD
Chain of UniProt Q8WUH2 (Q8WUH2 whole entry, looked up): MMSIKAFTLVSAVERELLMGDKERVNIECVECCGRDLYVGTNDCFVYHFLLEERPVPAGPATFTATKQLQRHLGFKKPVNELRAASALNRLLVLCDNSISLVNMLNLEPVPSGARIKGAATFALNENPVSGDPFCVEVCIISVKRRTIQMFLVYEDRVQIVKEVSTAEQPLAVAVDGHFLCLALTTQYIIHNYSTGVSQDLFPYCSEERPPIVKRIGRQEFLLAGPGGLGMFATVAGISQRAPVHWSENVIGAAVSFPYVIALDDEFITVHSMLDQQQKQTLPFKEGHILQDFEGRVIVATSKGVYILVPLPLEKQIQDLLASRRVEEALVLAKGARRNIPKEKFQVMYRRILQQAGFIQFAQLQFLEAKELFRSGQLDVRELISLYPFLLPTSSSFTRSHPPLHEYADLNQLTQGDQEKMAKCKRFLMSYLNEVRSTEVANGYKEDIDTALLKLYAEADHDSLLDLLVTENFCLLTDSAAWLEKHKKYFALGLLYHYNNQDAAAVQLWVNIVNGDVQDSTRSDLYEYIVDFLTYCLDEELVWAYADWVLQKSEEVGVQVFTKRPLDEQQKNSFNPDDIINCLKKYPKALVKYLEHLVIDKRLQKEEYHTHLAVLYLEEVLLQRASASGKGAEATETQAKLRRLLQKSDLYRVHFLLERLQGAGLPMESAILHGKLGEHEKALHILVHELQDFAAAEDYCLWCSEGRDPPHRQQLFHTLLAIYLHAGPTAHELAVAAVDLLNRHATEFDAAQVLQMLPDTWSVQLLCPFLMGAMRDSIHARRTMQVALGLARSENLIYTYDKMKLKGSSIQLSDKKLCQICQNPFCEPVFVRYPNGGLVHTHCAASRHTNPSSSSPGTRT
Chain of UniProt O14975 (O14975 whole entry, looked up): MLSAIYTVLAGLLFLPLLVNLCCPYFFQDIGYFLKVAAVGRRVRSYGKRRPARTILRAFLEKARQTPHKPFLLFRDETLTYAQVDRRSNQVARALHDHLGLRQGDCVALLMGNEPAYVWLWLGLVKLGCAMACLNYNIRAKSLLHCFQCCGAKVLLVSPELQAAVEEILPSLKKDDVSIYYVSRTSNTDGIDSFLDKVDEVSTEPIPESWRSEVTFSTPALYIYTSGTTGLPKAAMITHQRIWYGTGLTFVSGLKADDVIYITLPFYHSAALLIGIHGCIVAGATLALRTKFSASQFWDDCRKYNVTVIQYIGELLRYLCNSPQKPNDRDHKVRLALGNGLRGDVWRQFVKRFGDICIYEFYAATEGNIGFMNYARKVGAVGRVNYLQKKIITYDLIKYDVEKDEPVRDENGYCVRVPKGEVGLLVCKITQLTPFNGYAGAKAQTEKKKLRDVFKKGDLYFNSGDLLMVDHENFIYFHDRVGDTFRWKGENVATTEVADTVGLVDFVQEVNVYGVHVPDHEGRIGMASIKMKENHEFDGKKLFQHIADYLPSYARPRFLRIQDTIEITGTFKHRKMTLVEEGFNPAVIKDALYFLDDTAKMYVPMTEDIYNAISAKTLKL
Chain of UniProt Q9NZD8 (Q9NZD8 whole entry, looked up): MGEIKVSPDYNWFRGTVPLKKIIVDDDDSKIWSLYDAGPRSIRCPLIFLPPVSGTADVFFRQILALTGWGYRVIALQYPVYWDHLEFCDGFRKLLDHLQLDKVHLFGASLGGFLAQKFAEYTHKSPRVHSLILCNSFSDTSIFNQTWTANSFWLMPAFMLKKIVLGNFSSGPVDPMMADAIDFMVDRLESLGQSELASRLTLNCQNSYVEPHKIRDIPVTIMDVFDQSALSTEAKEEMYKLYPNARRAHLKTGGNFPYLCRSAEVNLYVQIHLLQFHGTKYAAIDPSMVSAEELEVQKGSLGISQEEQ
Chain of UniProt Q13428 (Q13428 whole entry, looked up): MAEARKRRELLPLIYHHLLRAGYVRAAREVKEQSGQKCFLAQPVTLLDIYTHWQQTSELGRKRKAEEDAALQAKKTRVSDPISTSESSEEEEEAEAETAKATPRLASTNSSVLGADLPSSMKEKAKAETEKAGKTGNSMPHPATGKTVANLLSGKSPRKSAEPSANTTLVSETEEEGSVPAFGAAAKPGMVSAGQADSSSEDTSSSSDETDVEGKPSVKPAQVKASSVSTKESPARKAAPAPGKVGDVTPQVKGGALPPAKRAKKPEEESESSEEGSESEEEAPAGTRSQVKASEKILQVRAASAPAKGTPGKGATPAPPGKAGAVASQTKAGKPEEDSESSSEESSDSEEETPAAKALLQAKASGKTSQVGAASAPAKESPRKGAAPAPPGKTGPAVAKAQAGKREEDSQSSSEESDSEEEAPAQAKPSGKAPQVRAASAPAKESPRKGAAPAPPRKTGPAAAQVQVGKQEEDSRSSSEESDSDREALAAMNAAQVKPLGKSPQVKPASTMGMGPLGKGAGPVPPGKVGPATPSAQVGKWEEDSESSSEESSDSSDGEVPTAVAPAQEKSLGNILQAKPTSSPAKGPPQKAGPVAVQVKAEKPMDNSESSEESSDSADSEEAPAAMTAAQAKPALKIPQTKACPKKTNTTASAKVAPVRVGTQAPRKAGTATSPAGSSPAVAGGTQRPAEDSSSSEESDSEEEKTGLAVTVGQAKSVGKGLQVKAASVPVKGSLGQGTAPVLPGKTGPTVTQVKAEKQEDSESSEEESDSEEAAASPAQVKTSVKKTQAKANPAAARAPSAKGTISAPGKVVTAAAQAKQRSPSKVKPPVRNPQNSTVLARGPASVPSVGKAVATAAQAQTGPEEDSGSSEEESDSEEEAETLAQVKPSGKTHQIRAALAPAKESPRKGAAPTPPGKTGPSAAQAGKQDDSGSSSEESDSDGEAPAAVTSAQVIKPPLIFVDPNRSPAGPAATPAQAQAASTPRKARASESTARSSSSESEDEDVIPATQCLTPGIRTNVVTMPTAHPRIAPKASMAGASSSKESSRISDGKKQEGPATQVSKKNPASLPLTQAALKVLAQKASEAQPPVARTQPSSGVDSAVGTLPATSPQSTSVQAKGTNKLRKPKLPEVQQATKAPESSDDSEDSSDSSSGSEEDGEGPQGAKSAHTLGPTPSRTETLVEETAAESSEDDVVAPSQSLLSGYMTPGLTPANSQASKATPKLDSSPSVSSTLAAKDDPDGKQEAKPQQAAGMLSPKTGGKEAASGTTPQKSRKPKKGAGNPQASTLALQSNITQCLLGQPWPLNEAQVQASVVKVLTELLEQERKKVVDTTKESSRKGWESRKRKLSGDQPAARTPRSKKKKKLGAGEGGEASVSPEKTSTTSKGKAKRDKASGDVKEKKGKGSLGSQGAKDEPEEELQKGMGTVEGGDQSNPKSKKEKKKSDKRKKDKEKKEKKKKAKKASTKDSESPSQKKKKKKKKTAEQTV
Chain of UniProt Q93075 (Q93075 whole entry, looked up): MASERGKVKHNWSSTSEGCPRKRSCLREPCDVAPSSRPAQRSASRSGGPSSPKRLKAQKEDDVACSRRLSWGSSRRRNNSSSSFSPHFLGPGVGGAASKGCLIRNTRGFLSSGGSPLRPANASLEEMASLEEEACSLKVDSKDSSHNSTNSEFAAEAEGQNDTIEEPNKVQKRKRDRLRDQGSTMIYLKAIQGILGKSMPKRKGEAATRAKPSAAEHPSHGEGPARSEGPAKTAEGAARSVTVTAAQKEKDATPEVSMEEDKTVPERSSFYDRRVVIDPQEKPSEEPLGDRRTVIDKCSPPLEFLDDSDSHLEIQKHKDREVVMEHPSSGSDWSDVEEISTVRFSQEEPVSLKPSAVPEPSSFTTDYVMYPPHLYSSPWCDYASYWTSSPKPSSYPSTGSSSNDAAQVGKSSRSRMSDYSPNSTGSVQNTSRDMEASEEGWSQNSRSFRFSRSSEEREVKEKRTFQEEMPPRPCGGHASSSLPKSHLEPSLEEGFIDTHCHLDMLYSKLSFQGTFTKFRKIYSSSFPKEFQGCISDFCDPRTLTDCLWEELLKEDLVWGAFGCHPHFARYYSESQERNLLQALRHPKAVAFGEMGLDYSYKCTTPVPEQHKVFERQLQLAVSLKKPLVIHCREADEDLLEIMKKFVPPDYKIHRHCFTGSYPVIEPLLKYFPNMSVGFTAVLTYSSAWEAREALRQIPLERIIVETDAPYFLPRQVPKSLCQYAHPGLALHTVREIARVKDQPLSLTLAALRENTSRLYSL
Chain of UniProt P84103 (P84103 whole entry, looked up): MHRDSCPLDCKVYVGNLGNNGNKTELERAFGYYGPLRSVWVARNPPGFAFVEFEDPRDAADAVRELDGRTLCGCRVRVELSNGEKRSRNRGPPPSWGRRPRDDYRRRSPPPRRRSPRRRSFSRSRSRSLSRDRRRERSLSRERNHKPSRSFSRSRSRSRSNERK

Compound in this test: c1cn2cc(-c3ccc4cn[nH]c4c3)nc(Nc3ccc(N4CCOCC4)cc3)c2n1 [entospletinib]
In words: log2 fold change, soluble protein after heating vs DMSO (PISA); higher = thermal stabilisation; K562 cells, 10 uM, 30 min; active = over 0.2 and 3.5 SD of the protein, either way, in both replicates (recomputed). The method, boiled down:
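Aliquots of K562 cells (2×10^6 cells/mL) treated with 10 μM compound for 30 min were heated for 3 min over 48°C-58°C. After pooling and extraction in PBS with 0.5% NP-40 at 4°C, soluble protein from a 21,000xg, 90 min spin was quantified by TMTpro 16plex LC-MS/MS with channel sums equalised. Thermal stability is expressed against control samples, from duplicates, as a log2 fold change.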
Take TATDN2 (UniProt Q93075): the log2 fold change was -0.046.

SRRM2 (UniProt Q9UQ35): the log2 fold change is -0.048.

In the case of STAM2 (UniProt O75886), the log2 fold change is 0.052.

Take TIMM13 (UniProt Q9Y5L4): the log2 fold change was -0.086.

Regarding TCOF1 isoform 6 (UniProt Q13428), the log2 fold change is -0.006.

Consider TGFBRAP1 (UniProt Q8WUH2), for which the log2 fold change was 0.056.

In the case of SLC27A2 (UniProt O14975), the log2 fold change is 0.063.

On to SRSF3 (UniProt P84103), for which the log2 fold change is 0.153.

With TIMM21 (UniProt Q9BVV7), the log2 fold change was 0.017.

For STXBP2 isoform 3 (UniProt Q15833), the log2 fold change is 0.099.

Consider SUCLA2 (UniProt Q9P2R7), for which the log2 fold change is -0.048.

SNRNP27 (UniProt Q8WVK2): the log2 fold change is 0.025.

Take ST6GAL1 (UniProt P15907): the log2 fold change is 0.098.

Turning to TIPRL (UniProt O75663), the log2 fold change was 0.018.

As for TCERG1 (UniProt O14776), the log2 fold change is -0.043.

As to SYNE1 (UniProt Q8NF91), the log2 fold change was -0.141.

Take STX7 (UniProt O15400): the log2 fold change is 0.02.

With SMAP (UniProt O00193), the log2 fold change is 0.07.

Consider SLC25A4 (UniProt P12235), for which the log2 fold change was -0.009.

For SLC7A6 (UniProt Q92536), the log2 fold change is 0.031.

As for SRCAP (UniProt Q6ZRS2), the log2 fold change is 0.029.

SUOX (UniProt P51687): the log2 fold change is 0.03.

With TAOK2 (UniProt Q9UL54), the log2 fold change is -0.038.

SPG21 (UniProt Q9NZD8): the log2 fold change was -0.028.

Consider TFRC (UniProt P02786), for which the log2 fold change is 0.022.

Take SMAD9 (UniProt O15198): the log2 fold change is -0.026.

For SLC25A42 (UniProt Q86VD7), the log2 fold change was 0.055.

Regarding SNX11 (UniProt Q9Y5W9), the log2 fold change was 0.135.

For the target TMBIM1 (UniProt Q969X1), the log2 fold change is -0.019.

For SMIM20 isoform 2 (UniProt Q8N5G0), the log2 fold change was 0.008.

Regarding SLC25A38 (UniProt Q96DW6), the log2 fold change was -0.02.

TBC1D5 isoform 2 (UniProt Q92609): the log2 fold change was -0.02.

As to SURF1 (UniProt Q15526), the log2 fold change is 0.029.

Take SRSF4 (UniProt Q08170): the log2 fold change is 0.134.

Take TGFBR1 isoform 2 (UniProt P36897): the log2 fold change was -0.018.
